Experiment [1] has as its target Metallo-beta-lactamase type 2 (Klebsiella pneumoniae) (UniProt C7C422). The experiment in a line: qHTS to identify inhibitors of the New Delhi Metallo-beta-lactamase (NDM): assay validation screen against the NCATS LOPAC Collection (AID 1794843). Note: % is set by controls: 0 for no effect and ±100 for the full control effect. The settings on record: NDM-1 enzyme, nitrocefin hydrolysis, absorbance 485 nm; series mostly up to 38.4 µM. The essentials: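 Absorbance at 485 nm from nitrocefin turnover (50 uM solution added), read at plateau, gives the read-out. Compounds in DMSO were incubated first with 2 nM final NDM-1 in pH 7.0 HEPES buffer containing 1 uM ZnSO4 and 0.01% Tween20.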

The target in experiment [2] is Glutathione peroxidase 1 (Homo sapiens) (UniProt P07203). As to the kind of experiment: Primary qHTS Assay for Inhibitors of Recombinant Selenoprotein Glutathione Peroxidase 1 (GPX1) (AID 1845191). For activity, negative = inhibition: % is set by controls: 0 for no effect and ±100 for the full control effect. Note: nearly all actives have a fitted effect of over 65% in size. The following applies: recombinant GPX1, GR-coupled NADPH fluorescence, 15 min; series mostly up to 48.8 µM. The essentials:
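NADPH consumption tracked by fluorescence at 340/450 nm between t=0 and t=15 min, room temperature. Final mix: 10 nM GPX1, 100 nM glutathione reductase, 1 mM GSH, 0.5 mM NADPH, 0.5 mM cumene hydroperoxide, 0.01% BSA; 30 min compound–enzyme preincubation.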

In experiment [3] the target is Phospholipid hydroperoxide glutathione peroxidase GPX4 (Homo sapiens) (UniProt P36969). As to the kind of experiment: Primary qHTS Assay for Inhibitors of Recombinant Selenoprotein Glutathione Peroxidase 4 (GPX4) (AID 1845192). Note: nearly all actives have a fitted effect of over 65% in size. The following applies: recombinant GPX4, GR-coupled NADPH fluorescence, 15 min; series mostly up to 50 µM. In outline: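 NADPH consumption followed by fluorescence at 340/450 nm, t=0 and after 15 min at room temperature. Reaction started with cumene hydroperoxide (0.5 mM final) after 30 min compound–GPX4 preincubation; final 200 nM GPX4, 100 nM GR, 1 mM GSH, 0.5 mM NADPH.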
Sequence of Phospholipid hydroperoxide glutathione peroxidase GPX4 (Homo sapiens) (P36969 whole entry, looked up): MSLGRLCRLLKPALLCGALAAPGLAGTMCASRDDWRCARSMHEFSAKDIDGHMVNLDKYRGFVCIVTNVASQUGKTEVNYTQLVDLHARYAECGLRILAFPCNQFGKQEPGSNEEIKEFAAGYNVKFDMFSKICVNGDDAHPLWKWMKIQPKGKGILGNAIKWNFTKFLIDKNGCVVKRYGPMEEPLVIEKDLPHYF

The nature of experiment [4]: qHTS profiling for inhibitors of Plasmodium falciparum proliferation (AID 504749).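 For activity, negative = inhibition: 0% = DMSO vehicle and full inhibition = artemisinin control.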 For all read-outs here: nearly all actives have a fitted effect of over 60% in size. Note: potency is the fitted concentration of half-maximal effect. The settings on record: P. falciparum in erythrocytes, SYBR Green DNA, 72 h; for activity, negative = inhibition: at 28.7 µM (top of the series). The essentials:
(§1)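 SYBR Green fluorescence of parasite DNA, read after lysis and overnight dark incubation, measured growth over 72 h in erythrocyte culture at 0.3% parasitemia and 2.5% hematocrit. Data normalised to DMSO and 0.29 uM artemisinin, with plate-drift correction.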
Background: In qHTS, concentration-response curves come from the screen itself.

The subject of the next experiment is 3D7. The experiment is described as above. The following applies: P. falciparum in erythrocytes, SYBR Green DNA, 72 h; series mostly up to 28.7 µM. The essentials:
as §1

A further experiment has as its system 7G8. Described as above. The following applies: P. falciparum in erythrocytes, SYBR Green DNA, 72 h; series mostly up to 28.7 µM. The essentials: as §1
The subject of a further experiment is AA1029. The experiment is described as above. The settings on record: P. falciparum in erythrocytes, SYBR Green DNA, 72 h; series mostly up to 28.7 µM. The essentials: as §1
The next experiment relates to AS120. Described as above. The following applies: P. falciparum in erythrocytes, SYBR Green DNA, 72 h; series mostly up to 28.7 µM. In outline: as §1
The next experiment concerns ATS189. The experiment is described as above. The following applies: P. falciparum in erythrocytes, SYBR Green DNA, 72 h; series mostly up to 28.7 µM. In outline:
as §1

The test system of the next experiment is ATS95. The experiment is described as above. The settings on record: P. falciparum in erythrocytes, SYBR Green DNA, 72 h; series mostly up to 28.7 µM. In outline: as §1
A further experiment relates to C2A. Described as above. The settings on record: P. falciparum in erythrocytes, SYBR Green DNA, 72 h; series mostly up to 28.7 µM. The essentials: as §1
The subject of another experiment is CP185. The experiment is described as above. The settings on record: P. falciparum in erythrocytes, SYBR Green DNA, 72 h; series mostly up to 28.7 µM. The essentials: as §1
The next experiment has as its system CP191. Described as above. The following applies: P. falciparum in erythrocytes, SYBR Green DNA, 72 h; series mostly up to 28.7 µM. In outline:
as §1

A further experiment deals with CP192. The experiment is described as above. The following applies: P. falciparum in erythrocytes, SYBR Green DNA, 72 h; series mostly up to 28.7 µM. In outline: as §1
In another experiment the test system is CP194. Described as above. The following applies: P. falciparum in erythrocytes, SYBR Green DNA, 72 h; series mostly up to 28.7 µM. In outline: as §1

Results filed as inconclusive are left out. A number with no mark means an inactive call. Activity calls are given as the source filed them. Calls come from the whole dose curve; as a rule, active = well fitted curve in the direction sought with a large enough effect; inconclusive = small, poorly fitted or top-dose-only effect, or another doubt; inactive = no such curve, though single readings can be large; an effect the other way counts as inactive or inconclusive.

Sequence of Metallo-beta-lactamase type 2 (Klebsiella pneumoniae) (C7C422 whole entry, looked up): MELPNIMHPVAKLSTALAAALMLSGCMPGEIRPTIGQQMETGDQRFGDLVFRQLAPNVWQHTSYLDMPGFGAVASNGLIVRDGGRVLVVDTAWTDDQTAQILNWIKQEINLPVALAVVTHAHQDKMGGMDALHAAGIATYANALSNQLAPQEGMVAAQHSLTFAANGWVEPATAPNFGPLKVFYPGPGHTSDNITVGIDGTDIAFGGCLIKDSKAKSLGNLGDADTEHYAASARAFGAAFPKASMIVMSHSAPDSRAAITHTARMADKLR
Sequence of Glutathione peroxidase 1 (Homo sapiens) (P07203 whole entry, looked up): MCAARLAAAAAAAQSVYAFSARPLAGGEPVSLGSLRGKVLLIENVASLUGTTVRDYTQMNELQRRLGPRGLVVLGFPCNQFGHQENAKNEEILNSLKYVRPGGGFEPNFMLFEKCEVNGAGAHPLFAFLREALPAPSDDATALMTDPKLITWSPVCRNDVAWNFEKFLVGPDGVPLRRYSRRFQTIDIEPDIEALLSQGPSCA

With `O=c1[nH]c(=O)n([C@H]2C[C@H](O)[C@@H](CO)O2)cc1Br`, the Potency entry (in experiment [1]; in experiment [2]; in the experiment with 3D7; in the experiment on 7G8; in the experiment on AA1029; in the experiment on AS120) was “inactive” throughout. Besides, the Potency result with ATS189, in the experiment with ATS95, in the experiment on C2A, in the experiment on CP185, in the experiment with CP191 and with CP192 was “inactive” each time. The Potency result in the experiment on CP194 is “inactive”. For the same compound, the outcome in [3] was inactive. Further, the figures for the activity, negative = inhibition in [4] (parasite line A) and in experiment [4] (parasite line B) were -7.76% and -6.27%, respectively.

As for `NC(N)=NC(=O)Cc1c(Cl)cccc1Cl`, the Potency entry (in experiment [1]; in experiment [2]; with 3D7) was “inactive” in each case. For the same compound, the outcome in experiment [3] was inactive. Also, the Potency was 5.62 µM (active) in experiment [4] (parasite line A), 5.01 µM (active) in experiment [4] (parasite line B), 12.6 µM (active) with 7G8 and 8.91 µM (active) with CP191.

For the compound `NC/C=C/C(=O)O`, the Potency result (in experiment [1]; in experiment [2]; with 3D7; in the experiment on 7G8; in the experiment with AA1029; with AS120) was “inactive” in each case. The Potency entry in the experiment on ATS189, in the experiment with ATS95, with C2A, in the experiment on CP185, in the experiment with CP191 and in the experiment with CP192 was “inactive” each time. Besides, in the experiment on CP194, the Potency entry is “inactive”. In addition, in experiment [3], the result was inactive. Also, the activity, negative = inhibition in experiment [4] (parasite line A) was 13.5%; in experiment [4] (parasite line B), 11.1%.

Turning to `CSc1ccc(C(=O)c2[nH]c(=O)[nH]c2C)cc1`, the Potency result (in [1]; in experiment [2]; in the experiment on 3D7; in the experiment on 7G8; with AA1029; in the experiment with AS120) was “inactive” throughout. In addition, the Potency result in the experiment on ATS189, in the experiment with ATS95, in the experiment on C2A, in the experiment on CP185, in the experiment with CP191 and in the experiment with CP192 was “inactive” throughout. In the experiment with CP194, the Potency entry was “inactive”. For the same compound, in experiment [3], the result was inactive. The activity, negative = inhibition in experiment [4] (parasite line A) was 9.87%; in [4] (parasite line B), 9.86%.

With `CCN(CC)CCCN(c1ccccc1)C1Cc2ccccc2C1`, the Potency entry in experiment [1] and in experiment [2] was “inactive” throughout. Moreover, the outcome in [3] was inactive. The Potency in [4] (parasite line A) was 4.47 µM (active); in experiment [4] (parasite line B), 7.08 µM (active); with 3D7, 10 µM (active); in the experiment with 7G8 it was 1.78 µM (active); with AA1029, 4.47 µM (active); in the experiment with AS120, 4.47 µM (active). The Potency was 12.6 µM (active) in the experiment with ATS189; 5.01 µM (active) in the experiment on ATS95; 11.2 µM (active) in the experiment on C2A; 6.31 µM (active) in the experiment with CP185; 5.01 µM (active) with CP191; 10.7 µM (active) with CP192. Further, the Potency with CP194 is 7.57 µM (active).

For the compound `O=C(CCNNC(=O)c1ccncc1)NCc1ccccc1`, the Potency result (in experiment [1]; in experiment [2]; in the experiment with 3D7; with 7G8; in the experiment on AA1029; in the experiment with AS120) was “inactive” in each case. Also, the Potency entry in the experiment with ATS189, in the experiment on ATS95, in the experiment on C2A, in the experiment with CP185, with CP191 and in the experiment with CP192 was “inactive” each time. For the same compound, in the experiment with CP194, the Potency result was “inactive”. Moreover, the result in [3] was inactive. For the same compound, the activity, negative = inhibition was 13.9% in [4] (parasite line A) and 17% in experiment [4] (parasite line B).

With `CNCCC(Oc1ccccc1OC)c1ccccc1` (centres undefined), the Potency result (in experiment [1]; in [2]; with 3D7; in the experiment with C2A; in the experiment on CP191; in the experiment with CP192) was “inactive” in each case. Besides, the outcome in experiment [3] was inactive. Further, the activity, negative = inhibition was 3.02% in experiment [4] (parasite line A) and -7.17% in [4] (parasite line B). The Potency is 4.47 µM (active) with 7G8 and 10 µM (active) in the experiment with AA1029.

As to `CCc1cccc(N(C)C(N)=Nc2cccc3ccccc23)c1`, the Potency entry (in [1]; in [2]; in the experiment on 3D7; in the experiment with C2A; with CP192) was “inactive” in each case. The outcome in [3] was inactive. The figures for the activity, negative = inhibition in experiment [4] (parasite line A) and in experiment [4] (parasite line B) were -26.1% and -10.7%, respectively. Moreover, the results for the Potency with 7G8 and in the experiment with AA1029 were 3.98 µM (active) and 3.55 µM (active), respectively.

These data come from PubChem BioAssay (NCATS).
